From PubChem BioAssay (NCI)
“And” between values parts separate entries of the source, which are not always exact repeats. Equal entries are not always repeated. Compounds without any hit were thinned out: in the full panel of roughly 83,000, 20% have a hit.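 Note: values are percent growth. 100 is the growth of untreated cells, values between 100 and 0 indicate rising inhibition; between -100 and 0 indicates cell death.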 The source made the active and inactive calls. Rule for the calls: active = growth percent below 10; inactive = the rest.

How the values were obtained:
Experiment in all cases: NCI-60 one-dose screen, 48 h (100 = growth as untreated, 0 = no growth, -100 = all killed)
HCT-15 colon = tested on: HCT-15 colon
HT29 colon = tested on: HT29 colon
SNB-75 CNS = tested on: SNB-75 CNS
SNB-19 CNS = tested on: SNB-19 CNS
U251 CNS = tested on: U251 CNS
PC-3 prostate = tested on: PC-3 prostate
SK-MEL-5 melanoma = tested on: SK-MEL-5 melanoma
UACC-62 melanoma = tested on: UACC-62 melanoma
LOX IMVI melanoma = tested on: LOX IMVI melanoma
SK-MEL-28 melanoma = tested on: SK-MEL-28 melanoma
SK-MEL-2 melanoma = tested on: SK-MEL-2 melanoma
EKVX NSCLC = tested on: EKVX NSCLC
SN12C renal = tested on: SN12C renal
UO-31 renal = tested on: UO-31 renal
TK-10 renal = tested on: TK-10 renal
ACHN renal = tested on: ACHN renal
CAKI-1 renal = tested on: CAKI-1 renal
A498 renal = tested on: A498 renal
CCRF-CEM leukemia = tested on: CCRF-CEM leukemia
MOLT-4 leukemia = tested on: MOLT-4 leukemia

Measured: growth

O=c1[nH]cc(F)c(=O)[nH]1
active: A498 renal; 25 µM -16.3%
45.5% (inactive) and -28.2% (active): SK-MEL-5 melanoma; 10 µM
inactive: HCT-15 colon; 10 µM 48.1% and 51.4% | HCT-15 colon; 25 µM 26.5% | HCT-15 colon; 50 µM 37.8% | HT29 colon; 10 µM 43.6% and 42.6% | HT29 colon; 25 µM 27.1% | HT29 colon; 50 µM 31.4% | SNB-75 CNS; 10 µM 73.5% and 90.2% | SNB-75 CNS; 25 µM 65.9% | SNB-75 CNS; 50 µM 63.8% | SNB-19 CNS; 10 µM 75.7% and 83.3% | SNB-19 CNS; 25 µM 65.9% | SNB-19 CNS; 50 µM 66.7% | U251 CNS; 10 µM 74.7% and 78.7% | U251 CNS; 25 µM 50.3% | U251 CNS; 50 µM 61.1% | PC-3 prostate; 10 µM 73.6% and 75.1% | PC-3 prostate; 25 µM 58.2% | PC-3 prostate; 50 µM 64.8% | SK-MEL-5 melanoma; 25 µM 33.7% | SK-MEL-5 melanoma; 50 µM 59.5% | UACC-62 melanoma; 10 µM 51.9% and 48.4% | UACC-62 melanoma; 25 µM 39.7% | UACC-62 melanoma; 50 µM 54% | LOX IMVI melanoma; 10 µM 41.7% and 51% | LOX IMVI melanoma; 25 µM 30.4% | LOX IMVI melanoma; 50 µM 35.7% | SK-MEL-28 melanoma; 10 µM 62.2% | SK-MEL-28 melanoma; 50 µM 50.9% | SK-MEL-2 melanoma; 10 µM 71.4% and 106% | SK-MEL-2 melanoma; 25 µM 95.5% | SK-MEL-2 melanoma; 50 µM 73% | EKVX NSCLC; 10 µM 74.3% and 82.4% | EKVX NSCLC; 25 µM 58.4% | EKVX NSCLC; 50 µM 62.8% | SN12C renal; 10 µM 57% and 73% | SN12C renal; 25 µM 54% | SN12C renal; 50 µM 46.3% | UO-31 renal; 10 µM 29.3% and 41.7% | UO-31 renal; 25 µM 41.3% | UO-31 renal; 50 µM 38.2% | TK-10 renal; 10 µM 71.2% | TK-10 renal; 25 µM 66.9% | ACHN renal; 10 µM 39.8% and 60.1% | ACHN renal; 25 µM 39.3% | ACHN renal; 50 µM 36.9% | CAKI-1 renal; 10 µM 28.5% and 63.3% | CAKI-1 renal; 25 µM 39.4% | CAKI-1 renal; 50 µM 43.2% | A498 renal; 10 µM 40.1% | A498 renal; 50 µM 52.6% | CCRF-CEM leukemia; 10 µM 56.3% and 65.9% | CCRF-CEM leukemia; 25 µM 57.1% | CCRF-CEM leukemia; 50 µM 50% | MOLT-4 leukemia; 10 µM 57.5% and 74.9% | MOLT-4 leukemia; 25 µM 43.1% | MOLT-4 leukemia; 50 µM 37.6%

BrC/C=C/C[P+](c1ccccc1)(c1ccccc1)c1ccccc1
inactive: HCT-15 colon; 10 µM 37.3% | HT29 colon; 10 µM 60% | SNB-19 CNS; 10 µM 46.6% | U251 CNS; 10 µM 18.2% | PC-3 prostate; 10 µM 22.4% | SK-MEL-5 melanoma; 10 µM 53.9% | UACC-62 melanoma; 10 µM 52.8% | SK-MEL-28 melanoma; 10 µM 53.2% | SK-MEL-2 melanoma; 10 µM 78.7% | EKVX NSCLC; 10 µM 70.2% | SN12C renal; 10 µM 64.4% | UO-31 renal; 10 µM 66.2% | TK-10 renal; 10 µM 48.7% | ACHN renal; 10 µM 43.4% | CAKI-1 renal; 10 µM 103% | A498 renal; 10 µM 72.9% | CCRF-CEM leukemia; 10 µM 37.9% | MOLT-4 leukemia; 10 µM 79.7%
active: LOX IMVI melanoma; 10 µM 2.3%

S=c1[nH]nc(Cc2ccccc2)c(=S)[nH]1
inactive: HCT-15 colon; 10 µM 102% | HT29 colon; 10 µM 97.4% | SNB-75 CNS; 10 µM 92.8% | SNB-19 CNS; 10 µM 109% | U251 CNS; 10 µM 100% | PC-3 prostate; 10 µM 89.1% | SK-MEL-5 melanoma; 10 µM 110% | UACC-62 melanoma; 10 µM 110% | LOX IMVI melanoma; 10 µM 94.4% | SK-MEL-28 melanoma; 10 µM 114% | SK-MEL-2 melanoma; 10 µM 104% | EKVX NSCLC; 10 µM 97.8% | SN12C renal; 10 µM 113% | UO-31 renal; 10 µM 76.3% | TK-10 renal; 10 µM 99.7% | ACHN renal; 10 µM 107% | CAKI-1 renal; 10 µM 97.6% | A498 renal; 10 µM 68.9% | CCRF-CEM leukemia; 10 µM 104% | MOLT-4 leukemia; 10 µM 106%

CCCCCCCCCCCCCCCCCN
inactive: HCT-15 colon; 10 µM 104% | HT29 colon; 10 µM 98.9% | SNB-75 CNS; 10 µM 92.6% | SNB-19 CNS; 10 µM 102% | U251 CNS; 10 µM 96.3% | PC-3 prostate; 10 µM 92.3% | SK-MEL-5 melanoma; 10 µM 103% | UACC-62 melanoma; 10 µM 102% | LOX IMVI melanoma; 10 µM 102% | SK-MEL-28 melanoma; 10 µM 101% | SK-MEL-2 melanoma; 10 µM 110% | SN12C renal; 10 µM 96.8% | UO-31 renal; 10 µM 87.6% | TK-10 renal; 10 µM 102% | ACHN renal; 10 µM 97% | CAKI-1 renal; 10 µM 91.1% | A498 renal; 10 µM 104% | CCRF-CEM leukemia; 10 µM 102% | MOLT-4 leukemia; 10 µM 104%

Cc1cnc(/C=N\NC(N)=S)c2cccc(N)c12
active: SNB-75 CNS; 10 µM -2.85% | UACC-62 melanoma; 10 µM -15.7% | LOX IMVI melanoma; 10 µM 6.91% | SK-MEL-2 melanoma; 10 µM -6.16% | SN12C renal; 10 µM -12.9% | UO-31 renal; 10 µM 1.67% | CAKI-1 renal; 10 µM 2.66% | CCRF-CEM leukemia; 10 µM -28.1% | MOLT-4 leukemia; 10 µM -13.8%
inactive: HCT-15 colon; 10 µM 24.9% | HT29 colon; 10 µM 35.8% | SNB-19 CNS; 10 µM 24% | U251 CNS; 10 µM 25% | PC-3 prostate; 10 µM 29% | SK-MEL-5 melanoma; 10 µM 54.8% | SK-MEL-28 melanoma; 10 µM 34.5% | EKVX NSCLC; 10 µM 29.5% | TK-10 renal; 10 µM 19.6% | ACHN renal; 10 µM 10.2% | A498 renal; 10 µM 12.4%

O=C(/C(=C/c1ccccc1)CBr)c1ccccc1
inactive: HCT-15 colon; 10 µM 47% | HT29 colon; 10 µM 83.7% | SNB-75 CNS; 10 µM 48.6% | SNB-19 CNS; 10 µM 90.9% | U251 CNS; 10 µM 78.6% | PC-3 prostate; 10 µM 74.8% | SK-MEL-5 melanoma; 10 µM 87.7% | UACC-62 melanoma; 10 µM 72.7% | LOX IMVI melanoma; 10 µM 44.3% | SK-MEL-28 melanoma; 10 µM 94.4% | SK-MEL-2 melanoma; 10 µM 93.4% | EKVX NSCLC; 10 µM 82.1% | SN12C renal; 10 µM 71.4% | UO-31 renal; 10 µM 69.9% | TK-10 renal; 10 µM 116% | ACHN renal; 10 µM 70% | CAKI-1 renal; 10 µM 60.1% | A498 renal; 10 µM 128%
active: CCRF-CEM leukemia; 10 µM -4.28% | MOLT-4 leukemia; 10 µM -3.18%
